# Laboratory results reported in PubChem BioAssay (Tox21).
# Records with an inconclusive call do not appear. The source made the active and inactive calls. Calls come from the whole dose curve.
# Biological target: Vitamin D3 receptor (Homo sapiens) (UniProt P11473)
# Test: qHTS assay to identify small molecule agonists of the vitamin D receptor (VDR) signaling pathway (AID 743222)
# Details: HEK293T VDR-UAS-bla, beta-lactamase FRET ratio, 16 h; series mostly up to 63.5 µM
# From the text: National Center for Advancing Translational Sciences [NCATS]
# NIH Chemical Genomics Center [NCGC]
# U.S. Environmental Protection Agency [EPA]
# National Institutes of Environmental Health Sciences [NIEHS]
# National Toxicology Program [NTP]
# U.S. Food and Drug Administration [FDA]
# The vitamin D receptor (VDR), a member of nuclear hormone receptor superfamily, plays a critical role in calcium homeostasis and bone metabolism. It is also involved in cell differentiation and growth, and thrombogenicity.
# Tox21 Assay Protocol Summary:
# VDR-bla cells were dispensed at 2,000 cells/6 uL/well into black wall/clear-bottom 1536-well plates using a Multidrop Combi (Thermo Fisher Scientific, Waltham, MA) dispenser. After the assay plates were incubated at a 37C and 5% CO2 for 4 h, 23 nL of compounds dissolved in DMSO, positive controls or DMSO only was transferred to the assay plate by a Pintool station (Kalypsys, San Diego, CA). The plates were incubated at 37C and 5% CO2 for 16 h. After 1 uL of LiveBLAzerTM B/G FRET substrate was added using a Bioraptr Flying Reagent Dispenser (FRD) workstation (Beckman Coulter, Indianapolis, IN, USA), the plates were incubated at room temperature for 2 h, and fluorescence intensity was measured by an Envision plate reader (PerkinElmer, Shelton, CT).
# Sequence of Vitamin D3 receptor (Homo sapiens) (P11473 whole entry, looked up): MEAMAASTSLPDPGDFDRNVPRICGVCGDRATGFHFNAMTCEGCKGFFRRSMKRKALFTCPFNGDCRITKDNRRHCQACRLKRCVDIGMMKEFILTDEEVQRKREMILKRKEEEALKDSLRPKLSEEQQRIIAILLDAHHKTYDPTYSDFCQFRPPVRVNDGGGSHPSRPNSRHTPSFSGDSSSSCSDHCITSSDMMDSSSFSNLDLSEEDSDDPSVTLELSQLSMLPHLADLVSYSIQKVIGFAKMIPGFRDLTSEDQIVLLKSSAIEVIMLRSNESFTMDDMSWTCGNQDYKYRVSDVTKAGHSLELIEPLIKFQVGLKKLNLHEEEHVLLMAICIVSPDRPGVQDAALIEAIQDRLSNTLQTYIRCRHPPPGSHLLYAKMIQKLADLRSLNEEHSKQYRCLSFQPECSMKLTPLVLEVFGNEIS
row,Compound,outcome
1,CC(C)c1ccc(O)cc1,inactive
2,NNC(N)=O,inactive
3,C[C@H](CN1CCOCC1)C(C(=O)N1CCCC1)(c1ccccc1)c1ccccc1,inactive
4,CC(=NC#N)N(C)Cc1ccc(Cl)nc1,inactive
5,CCCN1CCC[C@@H]2Cc3nc(N)ncc3C[C@H]21,inactive
6,ClC1=C(Cl)C2(Cl)C(CBr)CC1(Cl)C2(Cl)Cl (stereo not given),inactive
7,CCOC(=O)CCl,inactive
8,CC1N=C(N)OC1c1ccccc1 (stereo not given),inactive
9,CN(C)C(=O)Oc1cc(OC(=O)N(C)C)cc(C(O)CNC(C)(C)C)c1 (stereo not given),inactive
10,CCOC(=O)N(C)N=O,inactive
11,CC(Cc1ccccc1)NCCn1cnc2c1c(=O)n(C)c(=O)n2C (stereo not given),inactive
12,N[C@@H]1C[C@H]1c1ccccc1,inactive
13,Clc1nc(Cl)nc(Nc2ccccc2Cl)n1,inactive
14,O=C1C2CC=CCC2C(=O)N1SC(Cl)(Cl)Cl (stereo not given),inactive
15,O=c1[nH]c2ccccc2n1C1CCNCC1,inactive
16,CCN[C@@H](C)Cc1ccccc1,inactive
17,N=C(N)[Se],inactive
18,CS(=O)(=O)c1ccc(C(=O)C2C(=O)CCCC2=O)c(Cl)c1COCC(F)(F)F,inactive
19,CCOP(=S)(OCC)SCCl,inactive
20,[P]#[In],inactive

row,Compound,outcome
1,O=C(O)C(F)(F)C(F)(F)C(F)(F)C(F)(F)C(F)(F)C(F)(F)F,inactive
2,Cn1c(N)nc2c3cccnc3ccc21,inactive
3,Cc1ccc(Cl)c(O)c1,inactive
4,BrCC1CO1 (stereo not given),inactive
5,O=c1[nH]c2ccccc2o1,inactive
6,C=CC(=O)OCCN(C)C,inactive
7,CC(C)NCC(O)c1ccc([N+](=O)[O-])cc1 (stereo not given),inactive
8,C=C(C)[C@H]1CN[C@H](C(=O)O)[C@H]1CC(=O)O,inactive
9,C=CC1(C)OC(=O)N(c2cc(Cl)cc(Cl)c2)C1=O (stereo not given),inactive
10,COC[C@@H](NC(C)=O)C(=O)NCc1ccccc1,inactive
11,CC(O)CCl (stereo not given),inactive
12,CCNc1nc(NCC)nc(SC)n1,inactive
13,ClCCN1CCCC1,inactive
14,CC(C)(C)NC[C@H](O)c1ccc(O)cc1Cl,inactive
15,OCC(Cl)CCl (stereo not given),inactive
16,CC(C)(C1CCC(O)CC1)C1CCC(O)CC1 (stereo not given),inactive
17,COP(=O)(OC)O/C(C)=C/C(=O)N(C)C,inactive
18,C=CCN1CC[C@]23CCCC[C@H]2[C@H]1Cc1ccc(O)cc13,inactive
19,Cl/C=C/CCl,inactive
20,CCOC(=O)C(SP(=S)(OC)OC)c1ccccc1 (stereo not given),inactive
